Only some compounds are listed: those with a hit (about 3.7% of all), similar ones and a draw of the others.
TMEM16A act – TMEM16A chloride channel activators or potentiators, primary screen, cell-based, HTS; B-score at 10 µM; Anoctamin-1 (Mus musculus), Q8BHY3; 340,000 compounds, 0.3% hits; HEK293 TMEM16A/YFP-H148Q/I152L, iodide quench fluorescence; stronger effect = lower value;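 active = fluorescence-ratio B-score plate-corrected deviation score at least 3 library SD below zero, with starting fluorescence score within 5 deviations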;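 also: channel opened by trigger with iodide after compound preincubation; score built on the fluorescence ratio of max minus min over baseline; more negative score means more quench and so TMEM16A activation or potentiation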
Target sequence (Q8BHY3 whole entry, looked up): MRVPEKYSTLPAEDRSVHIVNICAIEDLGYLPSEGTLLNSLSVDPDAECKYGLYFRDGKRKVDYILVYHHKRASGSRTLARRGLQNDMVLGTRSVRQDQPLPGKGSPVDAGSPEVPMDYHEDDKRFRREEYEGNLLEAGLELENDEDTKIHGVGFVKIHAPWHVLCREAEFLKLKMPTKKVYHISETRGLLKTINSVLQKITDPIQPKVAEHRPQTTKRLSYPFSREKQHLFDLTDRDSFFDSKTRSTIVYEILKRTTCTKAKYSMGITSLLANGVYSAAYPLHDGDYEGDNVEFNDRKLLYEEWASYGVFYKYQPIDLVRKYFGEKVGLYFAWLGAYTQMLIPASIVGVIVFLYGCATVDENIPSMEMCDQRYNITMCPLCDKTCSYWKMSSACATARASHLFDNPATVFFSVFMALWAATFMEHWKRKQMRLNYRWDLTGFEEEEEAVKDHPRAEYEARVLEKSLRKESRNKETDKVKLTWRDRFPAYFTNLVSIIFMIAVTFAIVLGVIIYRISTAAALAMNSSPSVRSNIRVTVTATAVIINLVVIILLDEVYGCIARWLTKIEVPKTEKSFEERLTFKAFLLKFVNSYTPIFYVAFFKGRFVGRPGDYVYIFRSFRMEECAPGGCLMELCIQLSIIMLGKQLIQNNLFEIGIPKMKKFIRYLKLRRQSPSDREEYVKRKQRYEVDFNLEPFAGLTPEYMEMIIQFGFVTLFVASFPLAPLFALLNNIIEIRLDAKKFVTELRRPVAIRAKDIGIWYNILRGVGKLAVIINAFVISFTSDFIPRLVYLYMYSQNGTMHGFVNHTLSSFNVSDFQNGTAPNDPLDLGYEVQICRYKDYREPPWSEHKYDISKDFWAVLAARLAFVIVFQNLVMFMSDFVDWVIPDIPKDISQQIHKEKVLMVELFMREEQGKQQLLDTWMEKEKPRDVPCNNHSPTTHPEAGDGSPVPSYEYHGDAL
Kir21 inh – inhibitors of mouse Kir2.1 inward-rectifier potassium channel; B-score at 10 µM; HEK293-Kir2.1, FluxOR thallium flux fluorescence; stronger effect = lower value; AID 1672, 2009; Inward rectifier potassium channel 2 (Mus musculus), P35561; 310,000 compounds, 0.85% hits;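 active = fluorescence ratio B-score at or below minus 3 SD of library scores, with starting-brightness B-score within 2 SD, cut at about -4.2 in these data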;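 also: channel flux triggered by added potassium and thallium sulfate stimulus; B-score of peak minus minimum fluorescence over baseline after thallium stimulus; more negative B-score means stronger Kir2.1 block with less thallium influx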
GPR7 antag – GPR7 receptor antagonists, primary screen, cell-based, fluorescence, single concentration | Neuropeptides B/W receptor type 1 (Homo sapiens), P48145 | GPR7-expressing cells, fluorescence antagonist assay | inhibition, % at 4.4 µM | 290,000 compounds, 1.1% hits | AID 1861, 2009; in the data active = inhibition above about 16%, passing the limit was not always enough;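 also: cells stimulated with the agonist NPW; 0% = agonist with vehicle and 100% = vehicle without agonist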
ANO1 block – TMEM16A chloride channel inhibitors, primary screen, cell-based, HTS; Anoctamin-1 (Mus musculus), Q8BHY3; HEK293 TMEM16A/YFP iodide influx fluorescence, ionomycin; normalized B-score (activity score, 25-100; higher = stronger inhibition) at 10 µM; 310,000 compounds, 1.2% hits; AID 588511, 2011;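 active = ratio plate-corrected score three or more library SD toward inhibition, starting fluorescence score within five deviations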;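 also: score derived from kinetic fluorescence span divided by baseline fluorescence per well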
CHT allo act – CHT positive allosteric modulators, primary screen, cell-based, membrane potential dye, choline EC20; High affinity choline transporter 1 (Homo sapiens), Q9GZV3; CHT-expressing cells; stronger effect = higher value; LV-AA mutant CHT in HEK293 cells; B-score at 10 µM; 310,000 compounds, 0.49% hits; AID 488977, 2010;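 active = initial fluorescence not abnormally high and integrated response B-score, plate-corrected, over 3 SD above library mean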
CHT block – inhibitors of human choline transporter CHT | High affinity choline transporter 1 (Homo sapiens), Q9GZV3 | B-score at 10 µM | 310,000 compounds, 0.86% hits | CHT-expressing cells, membrane potential dye, choline response; stronger effect = lower value;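 active = B-score over 3 SD under the library average, and starting fluorescence ratio not unusually high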;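 also: choline stimulus applied at its EC90 after an EC20 pre-addition; B-score computed on integrated fluorescence ratio after choline addition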
CHT block conf – CHT inhibitors, confirmation, cell-based, membrane potential dye, duplicate | shares compounds with CHT block | CHT-expressing cells, choline membrane potential dye; LV-to-AA substituted CHT, HEK293 cells | CHT activity remaining % of control (stronger effect = lower value), % at 10 µM | 2,400 compounds, 70% hits;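 active = choline transporter activity left, mean of duplicates at 10 µM, below buffer-only control mean minus 3 SD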;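 also: depolarization triggered by choline at its EC90 following an EC20 pre-addition; 0% = hemicholinium-3 full block and 100% = buffer-only control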
HEK293 CHT ctr – membrane potential effects in parental HEK293, counter-screen for CHT inhibitor project, cell-based, membrane potential dye; shares compounds with CHT block; choline response; active = decrease or increase beyond buffer ±3SD; membrane potential ratio readout (active if shifted either direction beyond buffer ±3SD; no single direction) at 10 µM; 2,400 compounds, 4% hits; AID 493222, 2011;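 also: parental cells lack the transporter so any hit is non-specific; ratio is peak minus trough fluorescence over baseline after EC90 choline challenge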
Active calls of the source: *; i = inactive; · = not tested or not shown.

SMILES	TMEM16A act	Kir21 inh	GPR7 antag	ANO1 block	CHT allo act	CHT block	CHT block conf	HEK293 CHT ctr
O=C1c2cccc3c(Nc4ccccc4Cl)c([N+](=O)[O-])cc(c23)C(=O)N1CCO	i	-0.89	-4	i	i	-5.5*	71%*	i
N#Cc1ccccc1S(=O)(=O)N1CCN(C(=O)CN2C(=O)NC3(CCCC3)C2=O)CC1	i	1.5	·	i	i	i	·	·
COc1cc(CNc2ccc(S(N)(=O)=O)cc2)ccc1OCc1ccccc1F	i	·	·	·	·	·	·	·
COc1cc(NS(=O)(=O)c2ccc(NC(=O)c3ccc(Cl)cc3Cl)cc2)ncn1	i	0.52	-9	i	i	-9.3*	27%*	i
CCCc1cc(=O)[nH]c(SCC(=O)c2cc(C)n(CC(F)(F)F)c2C)n1	i	-3.8	-9	i	i	-6.3*	i	i
Cc1ccc(NC(=S)NNc2ccc([N+](=O)[O-])cc2S(=O)(=O)Nc2ccccc2C(=O)O)cc1C	i	-0.63	-6	i	i	-7.2*	50%*	i
Cc1cc(C)n(-c2n[nH]c(C)c2[N+](=O)[O-])n1	i	0.64	-12	i	i	i	·	·
COc1ccc(-c2nnc(SCc3nc4ccccc4c(=O)[nH]3)o2)cc1	i	-1.1	-4	i	i	i	·	·
Cc1c(Cl)cccc1NC(=O)CCN1C(=O)C2CC=CCC2C1=O (stereo not given)	i	-1.1	-16	i	i	i	·	·
COc1ccc(C(=O)NCc2cc(C(C)C)no2)cc1OC1CCN(C(C)C)CC1	i	2.3	-3	i	·	·	·	·
CN(CC(=O)Nc1ccc(OC(F)(F)F)cc1)C(=O)Cc1cccs1	i	·	·	·	·	·	·	·
O=C(CCSC1=NCCCN1)c1ccc(F)cc1	i	·	·	·	·	·	·	·
O=C(N/N=C/c1ccncc1)c1nn(Cc2ccccc2)c(=O)c2ccccc12	i	-0.44	2	i	i	i	·	·
CCCN(CC(=O)Nc1ccc(F)c(F)c1F)C(=O)CN1C(=O)NC2(CCCCC2)C1=O	i	·	·	·	·	·	·	·
CC1=NC(C)(C)Cc2ccccc21	i	-0.86	-7	i	i	-10*	20%*	i
Cc1ccc(S(=O)(=O)N2CCN(C(=O)COC(=O)COc3ccc(Cl)cc3)CC2)c(C)c1	i	·	·	·	·	·	·	·
CCOc1c(Cl)cc(/C=C/C(=O)N(CC)CC(=O)NCc2cccs2)cc1OC	i	-0.49	·	i	i	-7.6*	i	i
CCOc1ccc(-c2nnn(CC(=O)NCc3ccc4c(c3)OCO4)n2)cc1	i	0.14	-15	i	i	i	·	·
CC(C)(C)NCC(O)c1cc(O)cc(O)c1 (stereo not given)	i	0.03	0	i	i	-5.9*	45%*	i
COc1cc(Cn2nnc3ccccc32)cc(Br)c1O	i	1.3	-24	i	i	i	·	·
CCC(=O)Nc1cc2nn(-c3ccc(OC)cc3)nc2cc1C	i	0.58	-1	i	i	-6.6*	i	i
CCOC(=O)N/N=C/c1ccc(OCCSc2ccc(Cl)cc2)c(OCC)c1	i	-0.54	-2	i	i	-5*	i	i
COc1ccc(C)cc1N(CC(=O)NC1CCCC1)C(=O)Cn1nnc(-c2ccc(C)o2)n1	i	-0.86	-7	·	·	·	·	·
CCCc1cc(=O)[nH]c(SCC(=O)NCCC2=CCCCC2)n1	i	0.95	-15	i	i	i	·	·
COc1cc(C(=O)NC(=S)NNC(=O)[C@H]2C[C@@H]2c2ccccc2)cc(OC)c1OC	i	2.2	-12	25*	i	-5.9*	48%*	i
SMILES	TMEM16A act	Kir21 inh	GPR7 antag	ANO1 block	CHT allo act	CHT block	CHT block conf	HEK293 CHT ctr
COc1ccc(-c2cc(C(=O)N3CCN(c4ccccc4)CC3)c3ccccc3n2)cc1OC	i	1.5	-6	i	i	i	·	·
CCc1cc(CNC(=O)c2ccc(OC)c(OC3CCN(C(C)C)CC3)c2)on1	i	2.3	-16	i	i	-16*	2.2%*	i
NC(=O)C1CCN(C(=O)CC(c2ccccc2)c2ccccc2)CC1	i	-1	2	i	i	i	·	·
NC(=O)c1sc(-c2ccsc2)cc1NS(=O)(=O)c1ccc(C(F)(F)F)cc1	i	0.58	-8	i	i	-6.9*	i	i
Cc1ccc2ncc(S(=O)(=O)c3ccccc3)c(N3CCCCC3C)c2c1 (stereo not given)	i	-0.23	-23	i	i	-6.2*	i	i
COc1cc(NC2CCCCC2O)c2nc(-c3ccc(Cl)cc3)ccc2c1 (stereo not given)	i	1	-15	i	i	-8.4*	49%*	i
CC1=NOC(=O)/C1=C/c1ccc(O)c(Br)c1	i	-0.22	-1	i	i	-9.6*	21%*	i
COc1cccc(NC(=O)[C@H](C)NC(=O)C2CCN(S(=O)(=O)c3ccc(C)cc3)CC2)c1	i	-0.79	-13	i	i	i	·	·
CCOc1cc(C2C(C#N)=C(N)OC3=C2C(=O)CC(C)(C)C3)cc([N+](=O)[O-])c1O (stereo not given)	i	-0.03	-12	i	i	i	·	·
Cc1cc(-c2csc(NC(=O)c3ccc(=O)[nH]c3)n2)c(C)n1Cc1ccccc1	i	0.84	3	i	i	i	·	·
CCn1c(SCc2nc3scc(-c4ccccc4)c3c(=O)[nH]2)nnc1-c1cccs1	i	0.08	-2	100*	i	-7.3*	i	i
CCN(CC)c1nc(-c2ccccn2)nc(-c2ccccc2)c1C#N	i	-0.01	-7	i	i	i	·	·
C=C[C@@]1(C)CC(=O)[C@]2(O)[C@@]3(C)[C@@H](O)CCC(C)(C)[C@@H]3[C@H](OC(C)=O)[C@H](O)[C@@]2(C)O1	i	-0.96	·	i	i	-8.1*	37%*	i

Assay outcomes from PubChem.
